{"source": "ChEMBL document CHEMBL4513216", "about": "“Probing the Open Global Health Chemical Diversity Library for Multistage-Active Starting Points for Next-Generation Antimalarials” (ACS Infect Dis, 2020)", "note": "Screen size: about 69,000 compounds; about 8,600 (12%) showed an effect of 50% or more. The full list was thinned out, with strong results kept by preference."}
{"tested_on": "Plasmodium berghei", "test": "Screen against P. berghei liver stage (PbLuc), transformed with Luciferase, at 10uM", "assay_type": "functional, HepG2", "details": "tested at 10 uM", "units": {"INHIBITION": "%"}}
{"smiles": "Cc1ccc(NC2CCN(C(=O)CCc3nccs3)CC2)nn1", "INHIBITION": -48.4}
{"smiles": "C[C@@H]1CN2C[C@H](O)CC2CN1Cc1ccc2nccnc2c1", "note": "(stereo partly drawn)", "INHIBITION": 28.5}
{"smiles": "Cc1nn(C)c2cn(CC(=O)NC3CCSCC3)nc12", "INHIBITION": 19.8}
{"smiles": "O=C(c1ccsc1)N1CCC2(CC1)COCCN(Cc1ccncc1)C2", "INHIBITION": 25.2}
{"smiles": "N#Cc1c(C2CC2)cc(-c2ccc(O)cc2)nc1N", "INHIBITION": -14.9}
{"smiles": "COCCCNS(=O)(=O)c1ccc2c(c1)NC(=O)C(C)O2", "note": "(stereo not drawn)", "INHIBITION": -35.5}
{"smiles": "O=C(c1cnc(O)cc1O)N1CCCC(CCc2ccccc2F)C1", "note": "(stereo not drawn)", "INHIBITION": 15.8}
{"smiles": "O=C1CCC(C(=O)N2CCOC(Cc3ccccc3Cl)C2)=NN1", "note": "(stereo not drawn)", "INHIBITION": 71.1}
{"smiles": "Cc1cnc2c(c1NCc1ccncc1)c(=O)n(C)c(=O)n2C", "INHIBITION": -14.6}
{"smiles": "CC1=N[C@@]2(CC[C@@H]3CN(Cc4ccccc4)C[C@@H]32)C(=O)N1CC1CC1", "INHIBITION": -13.4}
{"smiles": "COc1ccccc1OCCCN1C(=O)CCNC1=O", "INHIBITION": -88.2}
{"smiles": "O=C(Cn1cccn1)N1CCC(c2nnc(-c3ccsc3)o2)CC1", "INHIBITION": 23.55}
{"smiles": "O=C(CC1CC1)N1CCO[C@H]2[C@H](OCCCn3cccn3)CC[C@@H]21", "INHIBITION": 55}
{"smiles": "O=C(c1ccc2c(c1)CCC2)N1CC[C@H](O)[C@]2(CCCO2)C1", "INHIBITION": 32.3}
{"smiles": "CCN(Cc1nccs1)Cc1cc(Cl)ccc1OC", "INHIBITION": 15.3}
{"smiles": "COc1ccccc1C(O)CNC(=O)NCc1csc(C)n1", "note": "(stereo not drawn)", "INHIBITION": 13.3}
{"smiles": "Cc1cnn(CCNCc2nc(CNC(=O)c3ccccc3)no2)c1", "INHIBITION": 7.08}
{"smiles": "CC(C)NC(=O)c1cnc(Sc2nccn2C)c(Cl)c1", "INHIBITION": 62.8}
{"smiles": "CC(CC(=O)NCCNS(C)(=O)=O)C1CCCCC1", "note": "(stereo not drawn)", "INHIBITION": 44.5}
{"smiles": "Cn1ccnc1CN1CCCC(CCc2ccc(F)c(F)c2)C1", "note": "(stereo not drawn)", "INHIBITION": 37.7}
{"smiles": "CCN(CC)C1COc2c(cc(Br)c(C)c2Br)C1=O", "note": "(stereo not drawn)", "INHIBITION": 5.56}
{"smiles": "COc1ncc(-c2cc(NC3CCCC3)nc3[nH]ccc23)c(OC)n1", "INHIBITION": 66.7}
{"smiles": "CCn1nc2nc(SCC(=O)O)cc(C(F)F)c2c1C", "INHIBITION": 20.4}
{"smiles": "Cc1cccnc1C(=O)N1CCC(Cc2cnc3[nH]ccc3c2)CC1", "INHIBITION": 44.8}
{"smiles": "CSCC[C@@H](CO)Nc1ccc(-c2nc(C3CC3)no2)cn1", "INHIBITION": 54.4}
{"smiles": "CCC(C)(C)n1nnnc1C(c1cccs1)N1CCc2ccccc21", "note": "(stereo not drawn)", "INHIBITION": 42.6}
{"smiles": "CC(CN(C)C)Nc1nc(O)cc(Cc2ccccc2F)n1", "note": "(stereo not drawn)", "INHIBITION": 39.3}
{"smiles": "COc1ccc(OC2CCN(C(=O)CCc3n[nH]c(C)n3)CC2)cc1", "INHIBITION": -4.23}
{"smiles": "N#Cc1cccc(S(=O)(=O)NC(=O)C2CC(c3ccccc3)=NO2)c1", "note": "(stereo not drawn)", "INHIBITION": 33.4}
{"smiles": "CCc1cc(N(C)Cc2ccncn2)n2nc(C)c(C)c2n1", "INHIBITION": 42.3}
{"smiles": "Cc1nc(CN(C)C2CCN(CCc3ccccn3)C2)no1", "note": "(stereo not drawn)", "INHIBITION": -41.6}
{"smiles": "CNC(=O)[C@@H](c1ccccc1F)N1CCC[C@H]1C(=O)NC1CCCC1", "INHIBITION": -49.3}
{"smiles": "NCC1CCN(c2cnn(CCCn3cccn3)c(=O)c2)CC1", "INHIBITION": 61}
{"smiles": "Nc1nccnc1CC1CCCN(Cc2ccnc3ccccc23)C1", "note": "(stereo not drawn)", "INHIBITION": 78.7}
{"smiles": "CC(C)c1ncc(CNC2(c3ccc(Cl)cc3)CC2)cn1", "INHIBITION": -33.4}
{"smiles": "CCn1nc(C)c2c1cnn2CCNS(=O)(=O)Cc1ccccc1", "INHIBITION": 47.4}
{"smiles": "Cc1cc(-c2nn3c(C4CCC4)nnc3s2)on1", "INHIBITION": 34.6}
{"smiles": "O=C1CC2(CCN(Cc3ccc(C(F)(F)F)nc3)CC2)CN1", "INHIBITION": 16.43}
{"smiles": "Nc1cc(-c2c[nH]nc2C2CCCCN2C(=O)C2CCCC2)ccn1", "note": "(stereo not drawn)", "INHIBITION": 59.9}
{"smiles": "Cc1ncc(C)c(N2CCCC(CO)(Cc3cccc(Cl)c3)C2)n1", "note": "(stereo not drawn)", "INHIBITION": 86.8}
{"smiles": "O=C(Nc1ccc(F)cc1)C(c1ccccc1)N1CCOCC1", "note": "(stereo not drawn)", "INHIBITION": -3.94}
{"smiles": "Fc1cccc(CN2CCN(Cc3cscn3)CC2)c1", "INHIBITION": 36.7}
{"smiles": "Cc1ccc(CN2CCOCC3(CCN(Cc4cccs4)C3)C2)o1", "note": "(stereo not drawn)", "INHIBITION": -34}
{"smiles": "COc1ncc(C(=O)NCc2ccc(Br)cc2)cn1", "INHIBITION": 59.8}
{"smiles": "CCc1csc(CNCC(=O)Nc2ccc(Cl)c(C)c2)n1", "INHIBITION": 49}
{"smiles": "Cc1ccoc1CNCc1nnc2n1CC(C(F)(F)F)CC2", "note": "(stereo not drawn)", "INHIBITION": 52.6}
{"smiles": "CC1Cc2ccccc2N1Cc1occc1C(=O)NCC(=O)N(C)C", "note": "(stereo not drawn)", "INHIBITION": 53.9}
{"smiles": "CSc1nccn1-c1cccc(C(=O)NCCC(=O)NC(C)C)c1", "INHIBITION": 15.5}
{"smiles": "NC(=O)c1nc(-c2ccc(Cl)cc2Cl)oc1N", "INHIBITION": -63.4}
{"smiles": "CCn1nc(C)cc1C(=O)N1C[C@@H]2C[C@@H](C)O[C@@H]2C1", "INHIBITION": 1.7}
{"smiles": "CC(C)NC(=O)C1CN(C(=O)N2CCCC2)CC12CCOCC2", "note": "(stereo not drawn)", "INHIBITION": 22.7}
{"smiles": "Cc1ncccc1C(=O)NCC(C)Oc1ccc(F)cc1", "note": "(stereo not drawn)", "INHIBITION": 10.1}
{"smiles": "Cc1cc(C(=O)NCc2ccnc(OCC(F)(F)F)c2)no1", "INHIBITION": -10.45}
{"smiles": "O=C1CCc2cc(NC(=O)N3CCCN(Cc4cccs4)CC3)ccc21", "INHIBITION": 53.8}
{"smiles": "N#Cc1ccc(OCCN2CCn3c(nnc3C3CC3)C2)cc1", "INHIBITION": 11.2}
{"smiles": "CC(CCN1CCOCC1)NC(=O)c1cccc(C(F)(F)F)c1F", "note": "(stereo not drawn)", "INHIBITION": 35}
{"smiles": "CCS(=O)(=O)N1CCC2(CCN(Cc3ccc(C)o3)C2)C1", "note": "(stereo not drawn)", "INHIBITION": 13.1}
{"smiles": "CCc1c(C)nn(CCNC(=O)c2cc(C3CC3)n[nH]2)c1C", "INHIBITION": -40.7}
